Screening results (PubChem)
Sampled rows, rich in hits. Any-hit rate of the full collection: about 11%.
Pf growth 48h = Primary qHTS for delayed death inhibitors of the malarial parasite plastid, 48 hour incubation | AID 504832, 2011 | P. falciparum luciferase growth in erythrocytes, 48 h | 5.9% of 310,000 active | Potency, µM (top dose mostly 28.7 µM), for the others: top-dose activity change, negative = inhibition, usual class: inhibitors; note: % is set by controls: 0 for no effect and ±100 for the full control effect
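Erythrocytes infected with P. falciparum carrying an integrated firefly luciferase reporter (2% hematocrit, 0.1% parasitemia final) were exposed to compounds in RPMI 1640 with 0.5% Albumax at 37 C, 5% CO2. Growth inhibition was scored as reduced luminescence.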
NS1 function inh = qHTS Assay for Inhibitors of Influenza NS1 Protein Function; Potency, µM (top dose mostly 46.1 µM), inactives show top-dose activity, positive = more growth; 0.4% of 270,000 active; calls by dose curve; note: actives are rising curves; nearly all actives have a fitted effect of over 50% in size
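Compounds were scored for reversing the slow growth caused by influenza A NS1 in S. cerevisiae, measured by optical density at 600 nm. Assay medium contained 2% galactose at pH 6.0; NS1-free yeast of the same strain were the positive control.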
Pf growth 96h = Primary qHTS for delayed death inhibitors of the malarial parasite plastid, 96 hour incubation; P. falciparum luciferase reporter growth, 96 h; Potency, µM (series often up to 28.7 µM), for the others: top-dose activity change, negative = inhibition, actives largely listed as inhibitors; 6.9% of 320,000 active; note: % is set by controls: 0 for no effect and ±100 for the full control effect
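Readout is luminescence from an integrated firefly luciferase in P. falciparum. Red cells, 2% hematocrit and 0.05% parasitemia final, were cultured with compound through two parasite generations (96 hours) at 37 C, 5% CO2.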
AMA1-RON2 inh = qHTS for Inhibitors of AMA1-RON; Towards Development of Antimalarial Drug Lead: Primary Screen; Plasmodium falciparum AMA1 (3D7) - RON2 peptide interaction; AlphaScreen AMA1-biotinylated RON2 peptide binding; Potency, µM (series often up to 58.2 µM), for the others: at the top dose activity change, negative = inhibition, most hits filed as inhibitors; 0.2% of 360,000 active; AID 720542, 2013;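 note: 0% = vehicle wells and -100% = peptide control; nearly all actives have a fitted effect of over 45% in size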
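AMA1 (3D7) with his tag at 25 nM final met compounds first, then biotinylated RON2 peptide at 25 nM; detection used donor plus acceptor beads, 10 µg/mL apiece, read by AlphaScreen after 30 min at room temperature.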
Sm TGR block = qHTS Assay for the Inhibitors of Schistosoma Mansoni Peroxiredoxins | Schistosoma mansoni thioredoxin glutathione reductase (TGR), Q962Y6 | purified TGR, DTNB reduction, TNB absorbance 405 nm | Potency, µM (series often up to 114 µM), for inactives: at the top dose activity change, negative = inhibition, actives largely listed as inhibitors | 3% of 360,000 active | AID 485364, 2010; note: % is set by controls: 0 for no effect and ±100 for the full control effect; nearly all actives have a fitted effect of over 60% in size
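Kinetic colorimetric format: TGR-catalysed, NADPH-driven DTNB reduction monitored via TNB absorbance. Enzyme dispensed at 20 nM; compound exposure 15 min at room temperature before reaction start.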
An asterisk follows results filed as active; [ ] = dose if it differs, or a comment. Unless noted, calls come from the whole dose curve; as a rule, active = well fitted curve in the direction sought with a large enough effect; inconclusive = small, poorly fitted or top-dose-only effect, or another doubt; inactive = no such curve, though single readings can be large; an effect the other way counts as inactive or inconclusive. Potency is the fitted concentration of half-maximal effect.

Screening CC(C)n1cc(CN2CCCC(C(=O)Nc3ccccc3Oc3cccnc3)C2)cn1 (stereo not given) returned Pf growth 48h -4.0%, NS1 function inh 11.2%, Pf growth 96h 0.0%, AMA1-RON2 inh 19.2% and Sm TGR block 2.0%.
Screening COc1ccc(NC(=S)NC(=O)/C=C/c2ccco2)cc1 returned Pf growth 48h 48.2%, Pf growth 96h 88.8%, AMA1-RON2 inh 46.0% and Sm TGR block 10µM*.
For COc1ccccc1NC(=O)C(C)Sc1nc2ccccc2c(=O)n1CC1CCCO1 (stereo not given) the results were Pf growth 48h 10.4µM*, Pf growth 96h inconclusive, AMA1-RON2 inh 3.6% and Sm TGR block -0.4%.
For CN(CC(=O)Nc1ccc(S(=O)(=O)N2CCCC2)cc1)Cc1c(F)cccc1Cl the results were Pf growth 48h -21.4%, Pf growth 96h 13.1µM*, AMA1-RON2 inh -15.4% and Sm TGR block -2.0%.
CCc1ccc(S(=O)(=O)Nc2c(C)nc3nc[nH]n3c2=O)cc1 was read as Pf growth 48h 6.0%, NS1 function inh 14.6%, Pf growth 96h 9.8%, AMA1-RON2 inh 1.1% and Sm TGR block 4.3%.
Screening COc1ccc(-n2ncc3c(=O)n(CC(=O)Nc4ccc5c(c4)OCCO5)cnc32)cc1 returned Pf growth 48h 17.4%, NS1 function inh 8.1%, Pf growth 96h 4.65µM*, AMA1-RON2 inh 0.0% and Sm TGR block -6.2%.
For Cc1cc(N=Nc2c(O)c3ccccc3[nH]c2=O)ccc1N=Nc1ccc(C(=O)N(C)C)cc1 the results were Pf growth 48h 1.85µM*, NS1 function inh -4.0%, Pf growth 96h 2.08µM*, AMA1-RON2 inh -5.1% and Sm TGR block 8.4%.
For CCCCOc1ccc(C(=O)N/C(=C\c2cccc([N+](=O)[O-])c2)C(=O)OCCC)cc1 the results were Pf growth 48h inconclusive, NS1 function inh 4.0%, Pf growth 96h 1.65µM*, AMA1-RON2 inh -3.5% and Sm TGR block 7.8%.
Screening COc1cccc(NC(C)C(=O)N2CC(C)OC(C)C2)c1 (stereo not given) returned Pf growth 48h -0.7%, NS1 function inh -0.6%, Pf growth 96h inconclusive, AMA1-RON2 inh -0.4% and Sm TGR block 11.2%.
`Cc1ccc2c(c1)c1c3n2CCN(CC#N)C3CCC1` (stereo not given) gave Pf growth 48h inconclusive, NS1 function inh -10.6%, Pf growth 96h inconclusive, AMA1-RON2 inh 17.5% and Sm TGR block 5.6%.
For O=C(OCC(=O)N1CCc2ccccc21)c1c2c(nc3ccccc13)CCCCC2 the results were Pf growth 48h 4.65µM*, NS1 function inh -19.0%, Pf growth 96h -88.2%, AMA1-RON2 inh 1.4% and Sm TGR block -7.7%.
CN(C)S(=O)(=O)N1CCc2ccc(NC(=O)c3ccc(C(F)(F)F)cc3)cc2C1 was read as Pf growth 48h 27.0%, NS1 function inh 20.4%, Pf growth 96h 13.1µM*, AMA1-RON2 inh -0.4% and Sm TGR block -1.4%.
COc1cc(C(=O)OCC(=O)N2CCN(C(C)=O)CC2)ccc1OCC(C)C was read as Pf growth 48h 10.1%, Pf growth 96h 6.6%, AMA1-RON2 inh 5.8% and Sm TGR block 2.8%.
For COc1cccc(C2CC(c3cccs3)=NN2C(=O)CSC2=NN3CCCC(=O)N=C3S2)c1OC (stereo not given) the results were Pf growth 48h 7.38µM*, NS1 function inh -11.3%, Pf growth 96h 0.465µM*, AMA1-RON2 inh -3.6% and Sm TGR block -12.0%.
CCNc1nc(NCC)nc(Oc2ccc(OCC)nn2)n1 was read as Pf growth 48h -1.3%, NS1 function inh inconclusive, Pf growth 96h 23.9%, AMA1-RON2 inh 0.9% and Sm TGR block -2.0%.
For COc1ccc(CCNC(=O)CCn2c(=O)c3ccccc3n(Cc3ccccc3)c2=O)cc1OC the results were Sm TGR block 0.0%.
Oc1c([C@H](Nc2ccccn2)c2ccccc2)ccc2cccnc12 was read as NS1 function inh -40.1%.
Screening Cc1ccc(C(=O)c2cn(Cc3cccc(Cl)c3)c3nc(C)ccc3c2=O)cc1 returned Sm TGR block -4.2%.
Screening COc1cccc(CN2CCC(C(=O)Nc3ccc(Oc4cccnc4)cc3)CC2)c1 returned Pf growth 48h inconclusive, NS1 function inh 2.0%, Pf growth 96h 56.4%, AMA1-RON2 inh -18.7% and Sm TGR block 0.0%.
